Laboratory results: PubChem BioAssay (NCI)
Several values for one entry are separate records, joined by “and”; a condition that tells them apart may be missing. Equal entries are not always repeated. About 79,000 compounds went through this panel and 15% of them were active in at least one assay; those are over-represented in the sample as a whole. Unmarked numbers belong to inactive results. Activity calls are given as the source filed them. No stated cut-off is given here; in the data, active means growth inhibition above about 70%; inactive means the rest.

assay: NCI Yeast Anticancer Drug Screen. Data for the cln2 rad14 strain (AID 165);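 further: 0% = growth equal to vehicle treated cultures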; settings: S. cerevisiae cln2 rad14 strain, at 50.0 µM, hits give high values
Procedure, shortened: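 The screen exposed genetically defined yeast (cln2 rad14) to test compounds and scored growth inhibition relative to vehicle-treated controls.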

| Structure (SMILES) | growth inhibition |
| --- | --- |
| CCCCCCCCCCCOP(=O)(OCC)OCC | 99.5% (active) |
| CN1C[C@H]2[C@@H](C1=O)[C@H](c1ccccc1)ON2C | 13.6% |
| Cc1cc(NC(=O)CCc2ccc(N3C(N)=NC(N)=NC3(C)C)cc2Cl)ccc1S(=O)(=O)F | 4.55% |
| CN1CCc2cc3c(cc2C1)OCO3 | -22.6% and 7.65% |
| O=C1NC(=O)C(CCC(=O)c2ccc3ccccc3c2)C(=O)N1 | -10.8% |
| CN(C)C(=O)Oc1c(Cl)cccc1Cl | 10.5% |
| COC1=CC(=O)OC(CCc2ccccc2)C1 (stereo not given) | -14.2% |
| CC([NH-])C(=O)O.CC([NH-])C(=O)O.[Cu+2] (stereo not given) | -40.1% |
| CC(O)C[N+](=O)[O-] (stereo not given) | -23% |
| Cc1ccc(SP(=S)(Sc2ccc(C)cc2)Sc2ccc(C)cc2)cc1 | -29.9% |
| O=[As](O)(O)c1cc(F)ccc1F | -15.3% |
| Nc1cc(C(=O)O)ccc1O.[Cl][Sn][Cl] | -45.8% |
| O=C(/C=C/c1ccccc1)Nc1ccc(Cl)cc1C(=O)c1ccccc1 | -6.6% |
| Oc1cc(Cl)c(O)c(Cl)c1 | -37.9% |
| CC(CCF)C(N)C(=O)O (stereo not given) | -0.8% and -0.2% |
| COc1ccc([N+](=O)[O-])cc1N=Cc1ccc(N(CCCl)CCCl)cc1C | 18.6% |
| O=[N+]([O-])c1ncccc1NCCN1CCCC1 | -29.3% |
| C[N+](C)(C)CC1CCCCC1=O (stereo not given) | 21.8% |
| C[N+]1(CCCl)CCc2cc([N+](=O)[O-])ccc2C1 (stereo not given) | -16.1% |
| CC[As](=O)(O)c1ccc(I)cc1 | -11.8% |

| Structure (SMILES) | growth inhibition |
| --- | --- |
| Cc1cc(Cl)ccc1NC(=O)/C(CC(=O)CC(c1ccccc1)c1c(O)c2ccccc2oc1=O)=N\O (stereo not given) | -37.6% |
| CP(C)C.[Ag][I] | -41.2% |
| COC1CC(OC2C(C)OC(OC3C(C)OC(OC4C(C)OC(O[C@H]5CC[C@@]6(C)C(=CC[C@]7(O)[C@@H]6C[C@@H](OC(C)=O)[C@@]6(C)[C@]7(O)CC[C@@]6(O)C(C)=O)C5)CC4OC)CC3OC)CC2OC)OC(C)C1O (stereo not given in full) | -3.7% |
| O=S(=O)(c1ccccc1)N1C2CCCC21 (stereo not given) | -2.75% |
| CCNCCC1(CC)C(=O)NC(=O)NC1=O | 2.2% |
| Cc1cccc(C(=O)[O][Pb]([CH3])([CH3])[CH3])c1 | -20% |
| CC(=O)C(C(C)=O)C(=O)c1ccc([N+](=O)[O-])cc1.[Cr] | -55.5% |
| [N-]=[N+]=NC1C2CC3CC(C2)CC1C3 (stereo not given) | -6.6% |
| C[N+]1(C)CCN(c2ccccc2)CC1 | 14.2% |
| OC(COc1cccc2ccccc12)CN(CCCl)CCCl (stereo not given) | 4.05% |
| CCOC(=O)C(C(=O)OCC)c1ccccc1 | 2.4% and 3.75% |
| CCCC[As](CCCC)SC1OC(COC(C)=O)C(OC(C)=O)C(OC(C)=O)C1OC(C)=O (stereo not given) | 96.9% (active) |
| CCCCOC1OCN(C2CCCCC2)CC1(C)C (stereo not given) | 13.7% |
| c1ccc2c(c1)sc1sc3c([n+]12)CCCC3 | -2.4% |
| COC1OC2COc3ccccc3OC2C(N=C(N)N[N+](=O)[O-])C1OS (stereo not given) | -24.7% |
| CC(C)OP(=O)(OC(C)C)C(C(F)(F)F)C(F)(F)F | 45.9% |
| NCCCP(c1ccccc1)c1ccccc1 | 8.7% |
| CC(NC1=NCCO1)c1cccs1 (stereo not given) | 25.9% |
| CC1CN(C2CCCCC2)CO1 (stereo not given) | -10.8% |
| CCOP(=O)(OCC)Oc1ccc([N+](=O)[O-])c(CC)c1 | 3.5% |

assay: NCI Yeast Anticancer Drug Screen. Data for the bub3 strain (AID 167); settings: S. cerevisiae bub3 mutant strain, at 50.0 µM, hits give high values
Procedure, shortened: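 Compounds were applied to a genetically altered yeast strain carrying a cell-cycle control defect. Growth inhibition was scored against vehicle-treated controls.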

| Structure (SMILES) | growth inhibition |
| --- | --- |
| CCCCCCCCCCCOP(=O)(OCC)OCC | 99.7% (active) |
| CN1C[C@H]2[C@@H](C1=O)[C@H](c1ccccc1)ON2C | 5.85% |
| Cc1cc(NC(=O)CCc2ccc(N3C(N)=NC(N)=NC3(C)C)cc2Cl)ccc1S(=O)(=O)F | 54% |
| CN1CCc2cc3c(cc2C1)OCO3 | -5.85% and 2.45% |
| O=C1NC(=O)C(CCC(=O)c2ccc3ccccc3c2)C(=O)N1 | -34.8% |
| CN(C)C(=O)Oc1c(Cl)cccc1Cl | 36.8% |
| COC1=CC(=O)OC(CCc2ccccc2)C1 (stereo not given) | -9.35% |
| CC([NH-])C(=O)O.CC([NH-])C(=O)O.[Cu+2] (stereo not given) | -15.9% |
| CC(O)C[N+](=O)[O-] (stereo not given) | 8.5% |
| Cc1ccc(SP(=S)(Sc2ccc(C)cc2)Sc2ccc(C)cc2)cc1 | -12.2% |
| O=[As](O)(O)c1cc(F)ccc1F | -8% |
| Nc1cc(C(=O)O)ccc1O.[Cl][Sn][Cl] | -1.65% |
| O=C(/C=C/c1ccccc1)Nc1ccc(Cl)cc1C(=O)c1ccccc1 | 40.4% |
| Oc1cc(Cl)c(O)c(Cl)c1 | -20.2% |
| CC(CCF)C(N)C(=O)O (stereo not given) | 43% and 20.7% |
| COc1ccc([N+](=O)[O-])cc1N=Cc1ccc(N(CCCl)CCCl)cc1C | 3.5% |
| O=[N+]([O-])c1ncccc1NCCN1CCCC1 | 7.05% |
| C[N+](C)(C)CC1CCCCC1=O (stereo not given) | 11.7% |
| C[N+]1(CCCl)CCc2cc([N+](=O)[O-])ccc2C1 (stereo not given) | -12.6% |
| CC[As](=O)(O)c1ccc(I)cc1 | 12.8% |

| Structure (SMILES) | growth inhibition |
| --- | --- |
| Cc1cc(Cl)ccc1NC(=O)/C(CC(=O)CC(c1ccccc1)c1c(O)c2ccccc2oc1=O)=N\O (stereo not given) | -29.1% |
| CP(C)C.[Ag][I] | -9.3% |
| COC1CC(OC2C(C)OC(OC3C(C)OC(OC4C(C)OC(O[C@H]5CC[C@@]6(C)C(=CC[C@]7(O)[C@@H]6C[C@@H](OC(C)=O)[C@@]6(C)[C@]7(O)CC[C@@]6(O)C(C)=O)C5)CC4OC)CC3OC)CC2OC)OC(C)C1O (stereo not given in full) | -12.7% |
| O=S(=O)(c1ccccc1)N1C2CCCC21 (stereo not given) | 7.5% |
| CCNCCC1(CC)C(=O)NC(=O)NC1=O | -43.7% |
| Cc1cccc(C(=O)[O][Pb]([CH3])([CH3])[CH3])c1 | -9.65% |
| CC(=O)C(C(C)=O)C(=O)c1ccc([N+](=O)[O-])cc1.[Cr] | 28.5% |
| [N-]=[N+]=NC1C2CC3CC(C2)CC1C3 (stereo not given) | -10.7% |
| C[N+]1(C)CCN(c2ccccc2)CC1 | -8.9% |
| OC(COc1cccc2ccccc12)CN(CCCl)CCCl (stereo not given) | 8.55% |
| CCOC(=O)C(C(=O)OCC)c1ccccc1 | 40.4% and 23.1% |
| CCCC[As](CCCC)SC1OC(COC(C)=O)C(OC(C)=O)C(OC(C)=O)C1OC(C)=O (stereo not given) | 98.5% (active) |
| CCCCOC1OCN(C2CCCCC2)CC1(C)C (stereo not given) | 36.8% |
| c1ccc2c(c1)sc1sc3c([n+]12)CCCC3 | -4.5% |
| COC1OC2COc3ccccc3OC2C(N=C(N)N[N+](=O)[O-])C1OS (stereo not given) | -3.15% |
| CC(C)OP(=O)(OC(C)C)C(C(F)(F)F)C(F)(F)F | 10.6% |
| NCCCP(c1ccccc1)c1ccccc1 | -1.7% |
| CC(NC1=NCCO1)c1cccs1 (stereo not given) | 15.7% |
| CC1CN(C2CCCCC2)CO1 (stereo not given) | -20.5% |
| CCOP(=O)(OCC)Oc1ccc([N+](=O)[O-])c(CC)c1 | 18.5% |
